High-throughput results deposited in PubChem by National Center for Advancing Translational Sciences (NCATS).
In the library only some 7.6% were active in any assay of this set; here they are far more common.
KCNH2 3.1 block: qHTS for Inhibitors of KCHN2 3.1: Mutant qHTS; AID 720553, 2013; Potassium voltage-gated channel subfamily H member 2, brain isoform KCNH2 3.1 (human); U2OS KCNH2 3.1, thallium flux FluxOr; stronger effect = lower value; 340,000 compounds, 0.95% hits; activity change, % (tested at about 1.8 µM);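 active = maximum activity change below -70%; inconclusive = maximum activity change from -70% to -50%; inactive = maximum activity change above -50%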;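 also: thallium influx rate constant from kinetic fluorescence after stimulation buffer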
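Normalized rate constant (relative to positive and negative DMSO controls) derived from a 2 min kinetic fluorescence read after stimulation; U2OS cells expressing the 3.1 isoform via virus at 1.77 x 10^8 /mL.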
KCNH2 WT inh: qHTS for Inhibitors of KCHN2 3.1: Wildtype qHTS | Voltage-gated inwardly rectifying potassium channel KCNH2 (Homo sapiens), Q12809 | U2OS, BacMam KCNH2, thallium flux FluxOr; stronger effect = lower value | activity change, % at 1.84 µM | 340,000 compounds, 0.37% hits;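 active = maximum activity change below -70%; inconclusive = maximum activity change between -70% and -50%; inactive = maximum activity change above -50%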
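U2OS cells transduced with wild-type KCNH2 virus are loaded with FluxOr dye for 45 min, and thallium flux is measured in kinetic reads before and after stimulation buffer. Rate constants are normalized to DMSO controls.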
KB-3-1 tox: qHTS assay for MDR1-selective chemotherapeutics: Primary screen using the parental adenocarcinoma cell KB-3-1; KB-3-1 viability, CellTiter-Glo ATP luminescence, 72 h; 400,000 compounds, 1.4% hits; Potency, µM (series often up to 46.1 µM), most hits filed as cytotoxic; also: nearly all actives have a fitted effect of over 60% in size
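Parental KB-3-1 adenocarcinoma cells in phenol-red-free DMEM with 10% FBS were pin-treated with compounds at several concentrations, incubated 72 h at 37 °C, and viability read by CellTiter-Glo luminescence; concentration-effect curves were fitted after normalization.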
SW480 rerep: A quantitative high throughput screen for small molecules that induce DNA re-replication in SW480 colon adenocarcinoma cells; 340,000 compounds, 1.8% hits; SW480 DNA re-replication, Hoechst DNA content imaging, 48 h; Potency, µM (series often up to 46.1 µM), actives largely listed as activators; AID 624297, 2012; also: nearly all actives have a fitted effect of over 55% in size
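First, 250 cells per well were seeded. Next, compound or vehicle (23 nL) was pinned in, plates sat 48 hr at 37 C. Finally Hoechst was added for 40 min before fluorescence scanning.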
KB-V1 MDR tox: qHTS assay for MDR1-selective chemotherapeutics: Primary screen using the drug-selected MDR subline cells KB-V1 | 400,000 compounds, 3.4% hits | Potency, µM (titrated, usually from 46.1 µM), hits mostly cytotoxic | KB-V1 MDR cells viability, CellTiter-Glo, 72 h; also: nearly all actives have a fitted effect of over 60% in size
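Cells of the MDR subline KB-V1 are plated, dosed with compound at multiple concentrations, and incubated 72 h at 37 degrees C; CellTiter-Glo is then added and luminescence read after 10 min.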
MCF10A rerep: A quantitative high throughput screen for small molecules that induce DNA re-replication in MCF 10a normal breast cells; 350,000 compounds, 2.9% hits; AID 624296, 2012; MCF 10A DNA re-replication, Hoechst nuclear intensity, 48 h; Potency, µM (titrated, usually from 46.1 µM), most hits filed as activators; also: nearly all actives have a fitted effect of over 50% in size
Numbers stand for hits; – = inactive; ? = inconclusive; · = no result given. Unless noted, calls follow the shape of the dose curve; as a rule, active = well fitted curve in the direction sought with a large enough effect; inconclusive = small, poorly fitted or top-dose-only effect, or another doubt; inactive = no such curve, though single readings can be large; an effect the other way counts as inactive or inconclusive.

SMILES | KCNH2 3.1 block | KCNH2 WT inh | KB-3-1 tox | SW480 rerep | KB-V1 MDR tox | MCF10A rerep
OCCCN=c1cc(-c2ccccc2)oc2ccc(Cl)cc12 | – | – | – | – | – | –
CN(C)C(=O)COc1ccccc1C(=O)OCC(=O)N(CCC#N)c1ccccc1 | · | · | – | · | ? | ·
CC(C)CCN1CCN(Cc2cccn2-c2nccs2)CC1CCO (stereo unspecified) | – | – | – | – | – | –
CCOc1ccc(C(=O)N2CCC(C(=O)c3ccc4c(c3)OCCO4)CC2)cc1 | ? | – | – | – | 4.1µM | –
CN(C)c1ccc(/C=N/NC(=O)c2cc(-c3ccc4c(c3)OCO4)n[nH]2)cc1 | – | – | ? | ? | ? | 5.8µM
CCOC(=O)N1CCN(C(=O)CN(c2ccc(C)cc2C)S(=O)(=O)c2ccccc2)CC1 | · | · | – | · | – | ·
CN(C)c1ccc(NC(=O)Nc2cccc(Cl)c2)cc1 | – | – | – | – | 13µM | –
O=C(NCCCn1ccnc1)c1sc2cc([N+](=O)[O-])ccc2c1Cl | – | – | ? | · | ? | ·
FC(F)(F)c1cc(Oc2ccccc2)nc(-c2ccccn2)n1 | – | – | ? | ? | 14.6µM | –
CCOc1cc(CNC(=O)c2ccc(C)c(NC(=O)c3nsc4ccccc34)c2)ccc1OC | · | · | – | · | – | ·
CC(CCc1ccccc1)NC(=S)NC(=O)c1ccco1 (stereo unspecified) | – | – | – | – | ? | –
Brc1ccc(-c2ccc(/C=N/Nc3nc(N4CCOCC4)nc(N4CCOCC4)n3)o2)cc1 | -94.7 | – | – | ? | – | –
O=c1ccsn1Cc1ccccc1 | – | – | – | 18.4µM | – | ?
COc1ccc(S(=O)(=O)Nc2cc3c(cc2C(C)=O)OCO3)cc1 | – | – | 7.31µM | ? | ? | 18.4µM
CCOC(=O)c1sc2nc(-c3ccco3)c3c(c2c1N)CC(C)(C)OC3 | – | – | – | – | 12µM | 23µM
CC(C)c1ccc(NC2CCCN(C(=O)CCCn3cncn3)C2)cc1 (stereo unspecified) | – | – | · | – | · | –
Cn1c2ccccc2c(=O)c2ccc(C#Cc3ccc(N)cc3)cc21 | – | – | – | 15µM | – | ?
Cc1ccc(-c2nc(CS(=O)(=O)CC(=O)NCCN3CCCC3)c(C)o2)cc1 | – | – | – | – | – | –
Cc1ccc(S(=O)(=O)c2cc3ccccc3oc2=O)cc1 | – | – | ? | – | – | ?
CCOc1ccc(OCC)c(NC(=O)C2CCCN(C(=O)c3ccc(Cl)cc3)C2)c1 (stereo unspecified) | – | – | – | – | 7.31µM | –
CCC(C)Cn1cnc2c(SCc3ccccn3)nc(N)nc21 (stereo unspecified) | – | – | – | – | ? | –
Cn1c(=O)c2c(nc(NCc3ccco3)n2C/C=C/c2ccccc2)n(C)c1=O | – | – | – | ? | 3.3µM | ?
Cc1cc(C)c2oc(-c3ccc(C)c(NC(=S)NC(=O)c4cccs4)c3)nc2c1 | – | – | – | – | – | 9.2µM
Cc1ccccc1Nc1nc(N)nc(COC(=O)c2cccc(S(=O)(=O)NCc3ccccc3)c2)n1 | – | – | – | – | – | ?
COc1ccc(NC(=S)NNC(=S)Nc2cccc(C(F)(F)F)c2)cc1 | – | – | – | – | – | 14.6µM
CC(O)CNCc1ccc(-c2ccccc2)cc1 (stereo unspecified) | – | – | – | ? | – | ?
C=CCOC(=O)C1=C(C)NC(SCC(N)=O)=C(C#N)C1c1ccc(C)cc1 (stereo unspecified) | – | – | – | – | – | –
COc1ccc(/C=C/C(=O)Nc2cc(C)nn2-c2nc3ccccc3[nH]2)cc1 | – | – | ? | 18µM | 16µM | ?
